Results filed as inconclusive are left out. Activity calls are given as the source filed them. The calls were made as follows: active = hit-call score of the fitted dose curve at least 0.9, where 1 is the maximum; inconclusive = response in the unintended direction; inactive = score below 0.9.
Experiments:
[1] = ACEA_AR_agonist_AUC_viability: ACEA Biosciences xCELLigence Real-Time Cell Analysis on Androgen Receptor Agonism for Viability (AID 2283775);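 as to AC50: viability read 80 hours after compound addition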
Procedure, shortened: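 Real-time impedance tracking of 22Rv1 growth, readings every 5 min for 5 h then hourly; area-under-curve viability endpoint at 80 hours, relative to DMSO. Compounds at eight concentrations, 1:4 steps, top 100 uM, n = 2.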

[2] = ACEA_AR_antagonist_AUC_viability: ACEA Biosciences xCELLigence Real-Time Cell Analysis on Androgen Receptor Antagonism for Viability (AID 2283776);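 also: 22Rv1 human prostate cancer cells growing on impedance electrode plates; hits lower the growth signal relative to DMSO meaning cytotoxicity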
Procedure, shortened: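 22Rv1 prostate cells, continuous dosing up to 100 uM final (0.5% DMSO max), duplicate plates. Growth measured by impedance; AUC at 80 h, loss of signal vs DMSO.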

[3] = ACEA_ER_AUC_viability: ACEA Biosciences xCELLigence Real-Time Cell Analysis on Estrogen Receptor Agonism for Viability (AID 2283782);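 also: continuous compound exposure with impedance area under curve over 80 h; hit means loss of impedance signal meaning reduced cell growth or viability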
Procedure, shortened: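 T-47D; phenol red-free RPMI1640 + 10% CS-FBS; 8 conc., 1:4 serial, max 100 uM final, ≤0.5% DMSO; n = 2; continuous exposure; impedance monitored to 80 h post-dose; AUC vs DMSO.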

[4] = molecular target: Luciferin 4-monooxygenase (Photinus pyralis) (UniProt P08659); test: CCTE_Simmons_QuantiLum_inhib_2: CCTE's Firefly Luciferase Inhibition Assay, Simmons Lab (AID 2283767);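 as to AC50: potency for inhibitors that lower luciferase luminescence relative to DMSO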
Luciferin 4-monooxygenase (Photinus pyralis), sequence (P08659 whole entry, looked up): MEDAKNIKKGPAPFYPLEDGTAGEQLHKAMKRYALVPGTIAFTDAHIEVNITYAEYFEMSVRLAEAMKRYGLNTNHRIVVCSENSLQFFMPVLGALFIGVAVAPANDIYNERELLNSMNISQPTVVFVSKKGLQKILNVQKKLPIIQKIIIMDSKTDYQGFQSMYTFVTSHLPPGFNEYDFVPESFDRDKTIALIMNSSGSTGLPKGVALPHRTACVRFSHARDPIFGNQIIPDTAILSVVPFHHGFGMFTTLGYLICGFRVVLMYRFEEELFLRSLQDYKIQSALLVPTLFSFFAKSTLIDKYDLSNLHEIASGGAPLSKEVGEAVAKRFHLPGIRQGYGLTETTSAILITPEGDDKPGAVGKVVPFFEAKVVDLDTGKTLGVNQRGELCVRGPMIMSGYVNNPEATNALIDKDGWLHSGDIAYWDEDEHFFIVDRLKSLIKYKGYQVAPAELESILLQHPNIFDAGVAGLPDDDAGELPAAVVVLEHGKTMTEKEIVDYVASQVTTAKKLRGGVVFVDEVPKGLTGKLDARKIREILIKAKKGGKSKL
Procedure, shortened: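 Luminescence loss relative to DMSO vehicle defines inhibition; detection reagent containing 150 uM D-luciferin and 147 uM dATP (final, pH 7.8) is injected immediately before each read. Enzyme is preincubated with an 8-point titration (5 nM–87.5 uM final) for 30 min at 37C.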

[5] = STM_H9_NormalizedViability: Cytotoxicity Assessment at 120 hours in the Stemina devTOX quickPredict H9 human embryonic stem cell (hESC)-based Assay (AID 2283784)
Procedure, shortened: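 Pluripotent H9 cells dosed, fresh medium plus compound q24h → cell layer read by CellTiter-Fluor → RFU blank-corrected, normalized to DMSO 0.1% mean. Loss-of-signal fit, DMSO as baseline.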

AR (gene 367) [6] = molecular target: AR (gene 367) (UniProt P10275); test: ACEA_AR_agonist_80hr: ACEA Biosciences xCELLigence Real-Time Cell Analysis on Androgen Receptor Agonism for Proliferation (AID 2283783);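 also: hits increase impedance growth signal above DMSO baseline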
AR (gene 367), sequence (P10275 whole entry, looked up): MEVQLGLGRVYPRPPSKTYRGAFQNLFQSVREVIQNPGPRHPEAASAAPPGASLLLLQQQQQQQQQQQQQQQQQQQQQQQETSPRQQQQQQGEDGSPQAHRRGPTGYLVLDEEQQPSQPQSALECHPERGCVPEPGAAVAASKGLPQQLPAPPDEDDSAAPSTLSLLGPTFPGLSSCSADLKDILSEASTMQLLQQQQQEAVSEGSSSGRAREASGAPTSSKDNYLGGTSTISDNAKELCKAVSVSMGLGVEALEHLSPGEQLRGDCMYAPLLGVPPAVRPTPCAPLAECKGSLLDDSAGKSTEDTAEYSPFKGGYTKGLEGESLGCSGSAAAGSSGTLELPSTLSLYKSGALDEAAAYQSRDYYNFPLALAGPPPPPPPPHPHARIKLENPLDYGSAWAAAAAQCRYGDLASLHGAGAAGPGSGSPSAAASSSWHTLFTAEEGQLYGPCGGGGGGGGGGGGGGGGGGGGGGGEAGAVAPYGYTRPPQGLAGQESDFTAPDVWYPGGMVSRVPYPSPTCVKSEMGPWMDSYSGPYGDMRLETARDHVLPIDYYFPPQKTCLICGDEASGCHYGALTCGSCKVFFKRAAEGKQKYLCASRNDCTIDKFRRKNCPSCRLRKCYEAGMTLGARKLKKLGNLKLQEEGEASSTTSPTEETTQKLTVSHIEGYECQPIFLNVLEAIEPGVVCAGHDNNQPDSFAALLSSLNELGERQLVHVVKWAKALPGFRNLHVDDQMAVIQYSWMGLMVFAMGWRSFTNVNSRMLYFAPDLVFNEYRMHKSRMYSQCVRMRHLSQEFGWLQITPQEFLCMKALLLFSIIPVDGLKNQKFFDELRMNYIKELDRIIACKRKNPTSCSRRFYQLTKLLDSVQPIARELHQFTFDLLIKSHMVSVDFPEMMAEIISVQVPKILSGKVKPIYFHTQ
Procedure, shortened: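 Androgen-driven proliferation in 22Rv1 cells is tracked as electrical impedance, taken 80 h after continuous exposure to compound (eight concentrations, 1:4 steps, maximum 100 uM final). Activity is fitted in the positive direction with DMSO as baseline.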

AR (gene 367) [7] = molecular target: AR (gene 367) (UniProt P10275); test: ACEA_AR_antagonist_80hr: ACEA Biosciences xCELLigence Real-Time Cell Analysis on Androgen Receptor Antagonism for Proliferation (AID 2283787);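 also: 22Rv1 human prostate cancer cells with growth followed by electrical impedance; hits lower the impedance growth signal relative to DMSO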
Procedure, shortened: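 Growth-kinetic antagonist readout in 22Rv1 cells, taken 80 h after continuous compound exposure. Activity fitted as signal loss relative to DMSO negative control.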

Compound: CC(=O)C(C)=CC1C(C)=CCCC1(C)C (stereo unspecified)
- outcome [1]: inactive
- AC50 [2]: 9.92 µM (active)

Compound: CCCCCCCCCCCC(=O)OC
- outcome [1]: inactive
- outcome [2]: inactive

Compound: C[Si]1(C)O[Si](C)(C)O[Si](C)(C)O[Si](C)(C)O1
- outcome [1]: inactive
- outcome [2]: inactive

Compound: NS(=O)(=O)c1cc2c(cc1Cl)NCNS2(=O)=O
- outcome [1]: inactive
- outcome [2]: inactive

Compound: O=C(OCCCCCOC(=O)c1ccccc1)c1ccccc1
- AC50 [1]: 90.1 µM (active)
- AC50 [2]: 77.9 µM (active)

Compound: CCc1c(C(=O)NN2CCCCC2)nn(-c2ccc(Cl)cc2Cl)c1-c1ccc(Br)cc1
- AC50 [1]: 12.7 µM (active)
- AC50 [2]: 10.8 µM (active)

Compound: NCCO
- outcome [1]: inactive
- outcome [2]: inactive

Compound: CCCCCCCCCCCCCCCCCC(=O)O
- outcome [1]: inactive
- AC50 [2]: 25 µM (active)

Compound: Cc1ccc(C(C)C)c(O)c1
- outcome [1]: inactive
- outcome [2]: inactive
- outcome [3]: inactive

Compound: CCCCCCCC=O
- outcome [1]: inactive
- outcome [2]: inactive

Compound: CC1(C)NC(=O)NC1=O
- outcome [1]: inactive
- outcome [2]: inactive

Compound: NCC1(Cc2noc(=O)[nH]2)CCCCC1
- outcome [1]: inactive
- outcome [2]: inactive

Compound: CC1(C)CC(N=C=O)CC(C)(CN=C=O)C1 (stereo unspecified)
- AC50 [1]: 25.5 µM (active)
- outcome [2]: inactive

Compound: Cc1c(C(=O)O)c(O)cc2c1C(=O)c1c(O)c([C@@H]3O[C@H](CO)[C@@H](O)[C@H](O)[C@H]3O)c(O)c(O)c1C2=O
- AC50 [4]: 18.5 µM (active)
- outcome [2]: inactive
- outcome [5]: inactive

Compound: NC(=O)Cn1c(=O)cc(CCN2CCN(c3nccc4sccc34)CC2)c2ccc(F)cc21
- outcome [1]: inactive
- AC50 [2]: 12.1 µM (active)

Compound: CCOC(=O)C(C)(C)Oc1ccc(Cl)cc1
- outcome [1]: inactive
- outcome [2]: inactive

Compound: Cc1nc(C)nc(N2C[C@@H](C)N(c3ccnc([C@@H](C)O)n3)[C@@H](C)C2)n1
- outcome [1]: inactive
- outcome [2]: inactive

Compound: COc1cccc2c1C(=O)c1c(O)c3c(c(O)c1C2=O)C[C@@](O)(C(=O)CO)C[C@@H]3O[C@H]1C[C@H](N)[C@H](O)[C@H](C)O1
- AC50 [1]: 0.0985 µM (active)
- AC50 [2]: 0.0588 µM (active)
- outcome [3]: inactive

Compound: Oc1ccc2c(c1)OC[C@@H](N1CCC(O)(c3ccc(F)cc3)CC1)[C@H]2O
- outcome [1]: inactive
- outcome [2]: inactive
- outcome [3]: inactive

Compound: c1cc(-c2ccncc2)ccn1
- outcome [1]: inactive
- outcome [2]: inactive

Compound: CC(C)c1ccc(C(=O)N=C(N)N)cc1S(C)(=O)=O
- outcome [1]: inactive
- outcome [2]: inactive

Compound: CCCCCCCCCCCCCO
- outcome [1]: inactive
- outcome [2]: inactive

Compound: CCCCCCC(=O)OCC
- AC50 [1]: 87.7 µM (active)
- outcome [2]: inactive
- outcome [3]: inactive

Compound: Nc1ccc2c(c1)C(=O)c1ccccc1C2=O
- outcome [1]: inactive
- AC50 [2]: 14.1 µM (active)

Compound: Cc1cccc(C)c1O
- outcome [4]: inactive
- outcome [2]: inactive
- outcome [3]: inactive
- outcome (AR (gene 367) [6]): inactive

Compound: C1CCC(SSC2CCCCC2)CC1
- AC50 [1]: 77.7 µM (active)
- AC50 [2]: 78.3 µM (active)
- AC50 [3]: 92.3 µM (active)

Compound: O=C(O)CCCCC(=O)O
- AC50 [1]: 9.92 µM (active)
- AC50 [2]: 3.82 µM (active)

Compound: Cc1ccc2ncccc2c1
- outcome [1]: inactive
- outcome [2]: inactive

Compound: CC(=O)OCCOCCOCCOC(C)=O
- outcome [2]: inactive

Compound: Clc1cc(Cl)c(Cl)cc1Cl
- outcome [1]: inactive
- outcome [2]: inactive
- outcome [3]: inactive

Compound: CCCCCCCCCCC
- outcome [1]: inactive
- outcome (AR (gene 367) [7]): inactive

Compound: COc1ccc2c(c1)c(CC(=O)O)c(C)n2C(=O)c1ccc(Cl)cc1
- AC50 [1]: 37 µM (active)
- AC50 [2]: 25.4 µM (active)
- AC50 [5]: 78.1 µM (active)
- AC50 (AR (gene 367) [7]): 34.1 µM (active)

Compound: CN1CCN(Cc2cc(-c3ccc4[nH]c(=O)oc4c3)co2)[C@@H](c2ccc(F)cc2)C1
- AC50 [3]: 50.8 µM (active)
- outcome [5]: inactive

Compound: CC(=O)OC/C=C(\C)CCC=C(C)C
- outcome [1]: inactive
- outcome [2]: inactive
- outcome [3]: inactive

Compound: O=C(O)Cc1ccccc1Nc1c(Cl)cccc1Cl
- AC50 [1]: 42.1 µM (active)
- AC50 [2]: 50 µM (active)
- AC50 (AR (gene 367) [7]): 70.9 µM (active)

Compound: CC(=O)Oc1ccccc1C(=O)O
- outcome [1]: inactive
- outcome [2]: inactive
- outcome (AR (gene 367) [7]): inactive

Compound: Cc1ccc(Cl)cc1
- outcome [3]: inactive

Compound: Cc1cccc([N+](=O)[O-])c1C
- outcome [1]: inactive
- outcome [2]: inactive
- outcome (AR (gene 367) [7]): inactive

Compound: C=CCOC(=O)c1ccccc1C(=O)OCC=C
- outcome [2]: inactive
- outcome [5]: inactive

Compound: COc1cc(/C=C/C(=O)CC(=O)/C=C/c2ccc(O)c(OC)c2)ccc1O
- AC50 [1]: 27 µM (active)
- AC50 [2]: 23.2 µM (active)
- outcome [3]: inactive
- outcome (AR (gene 367) [6]): inactive
- AC50 (AR (gene 367) [7]): 25.9 µM (active)

Compound: COCCOC[C@H](CC1(C(=O)NC2CCC(C(=O)O)CC2)CCCC1)C(=O)Oc1ccc2c(c1)CCC2 (stereo partly specified)
- outcome [1]: inactive
- AC50 [2]: 16.5 µM (active)
- AC50 (AR (gene 367) [7]): 18.2 µM (active)

Compound: O=C(N[C@@H](Cc1ccccc1)[C@@H](O)C(=O)N1C[C@@H](O)[C@@H](O)C1)c1cc2cc(Cl)ccc2[nH]1
- AC50 [1]: 69.6 µM (active)
- AC50 [2]: 30.9 µM (active)
- AC50 [3]: 55.2 µM (active)

Compound: FC(F)(F)C(F)(F)C(F)(F)C(F)(F)C(F)(F)C(F)(F)CCI
- outcome [1]: inactive
- outcome [2]: inactive
- outcome [3]: inactive

Compound: COc1cc(-c2nc(NC(=O)c3cc4cc(C)cc(C)c4n3CC(=O)O)sc2CCC2CCCCC2)c(OC)cc1Cl
- AC50 [1]: 9.71 µM (active)
- AC50 [2]: 9.23 µM (active)
- AC50 [3]: 11.4 µM (active)
- AC50 (AR (gene 367) [7]): 11.6 µM (active)

Compound: Cc1nc(-c2ccc3c(c2)CCN(CCC2CCC(NC(=O)/C=C/c4ccc(F)cc4)CC2)CC3)no1 (stereo unspecified)
- outcome [1]: inactive
- AC50 [2]: 16.8 µM (active)
- outcome [3]: inactive
- outcome [5]: inactive
- AC50 (AR (gene 367) [7]): 23.2 µM (active)

Compound: COCCOCCOC
- outcome [2]: inactive
- outcome (AR (gene 367) [6]): inactive
- outcome [5]: inactive
- outcome (AR (gene 367) [7]): inactive

Compound: CC(CO)OC(C)CO (stereo unspecified) (tested in a mixture with another compound)
- outcome [1]: inactive
- outcome [5]: inactive

Compound: CCCCCC(=O)O
- outcome [1]: inactive
- outcome [2]: inactive
- outcome (AR (gene 367) [7]): inactive

Compound: COc1ccc(S(=O)(=O)N2C(=O)[C@@](c3ccccc3OC)(N3C[C@H](O)C[C@H]3C(=O)N(C)C)c3cc(Cl)ccc32)c(OC)c1
- AC50 [1]: 20.3 µM (active)
- AC50 [2]: 20.5 µM (active)
- AC50 [3]: 24.3 µM (active)
- outcome [5]: inactive
- AC50 (AR (gene 367) [7]): 24 µM (active)

Compound: O=c1[nH]cc(F)c(=O)[nH]1
- AC50 [1]: 2.42 µM (active)
- AC50 [2]: 1.76 µM (active)
- AC50 [5]: 3.17 µM (active)

— PubChem BioAssay (EPA / NIEHS)
